Test results reported in PubChem BioAssay (EPA / NIEHS).
Active and inactive are the calls of the source. How the source made its calls: active means hit-call score of the fitted dose curve at least 0.9, where 1 is the maximum; inactive means score below 0.9.

Tests used:
Conditions in all cases: mRNA level, 48 h; actives raise or lower the signal
[1] = read-out: Cytochrome P450 3A7 (Homo sapiens) (UniProt P24462); assay: LTEA_HepaRG_CYP3A7: Life Technologies and Expression Analysis (LTEA) Assay for CYP3A7 using HepaRG (AID 2283492)
Outline: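 Human HepaRG liver cells, 48 h post-plating, switched to serum-free induction medium and exposed in duplicate for 48 h. Dosing: 100 uM top, half-log dilutions, 8 points, 0.5% DMSO vehicle. Read-out: CYP3A7 mRNA, gain or loss fitted against DMSO baseline.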

CYP3A5 (gene 1577) = assay: LTEA_HepaRG_CYP3A5: Life Technologies and Expression Analysis (LTEA) Assay for CYP3A5 using HepaRG (AID 2283493)
Outline: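 HepaRG plated 48 h, switched to serum-free induction medium, chemicals added 48 h (max 100 uM, half-log, 0.5% DMSO). RNA isolated; CYP3A5 by TaqMan qRT-PCR. Gain/loss vs DMSO.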

[2] = read-out: Fatty Acid-Binding Protein 1 (FABP1), FABP1 (gene 2168); assay: LTEA_HepaRG_FABP1: Life Technologies and Expression Analysis (LTEA) Assay for Fatty Acid-Binding Protein 1 (FABP1) using HepaRG (AID 2283494)
Outline: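 Differentiated human HepaRG cells were exposed in duplicate for 48 h in serum-free induction medium to 8-point half-log concentration series topping at 100 uM in 0.5% DMSO. FABP1 mRNA measured by TaqMan qRT-PCR, normalized to ACTB/GAPDH/POLR2A; bidirectional fit versus DMSO.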

[3] = read-out: Cytochrome P450 4A22 (Homo sapiens) (UniProt Q5TCH4); assay: LTEA_HepaRG_CYP4A22: Life Technologies and Expression Analysis (LTEA) Assay for Cytochrome P450 4A22 (CYP4A22) using HepaRG (AID 2283495)
Outline: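 Readout is CYP4A22 transcript induction or loss, quantified by qRT-PCR and normalized to ACTB, GAPDH and POLR2A. Human HepaRG cells receive test chemicals for 48 h at eight half-log concentrations from 100 uM in 0.5% DMSO.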

[4] = read-out: Cytochrome P450 7A1 (Homo sapiens) (UniProt P22680); assay: LTEA_HepaRG_CYP7A1: Life Technologies and Expression Analysis (LTEA) Assay for Cytochrome P450 7A1 (CYP7A1) using HepaRG (AID 2283496)
Outline: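 HepaRG cells plated 48 h, then switched to serum-free induction medium and exposed in duplicate for 48 h to 8-point half-log series from 100 uM in 0.5% DMSO. CYP7A1 mRNA by qRT-PCR (TaqMan), normalized to ACTB/GAPDH/POLR2A; bidirectional fit versus DMSO.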

[5] = read-out: Glutathione S-Transferase (GSTA2), GSTA2 (gene 2939); assay: LTEA_HepaRG_GSTA2: Life Technologies and Expression Analysis (LTEA) Assay for Glutathione S-Transferase (GSTA2) using HepaRG (AID 2283497)
Outline: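 Human HepaRG cells, plated 48 h, then exposed in serum-free induction medium for 48 h to eight half-log concentrations up to 100 uM in 0.5% DMSO, duplicate. GSTA2 mRNA by qRT-PCR, normalized to ACTB/GAPDH/POLR2A; bidirectional fit versus DMSO.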

[6] = read-out: Glutamate-cysteine ligase catalytic (GCLC), GCLC (gene 2729); assay: LTEA_HepaRG_GCLC: Life Technologies and Expression Analysis (LTEA) Assay for Glutamate-cysteine ligase catalytic (GCLC) using HepaRG (AID 2283498)
Outline: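 Differentiated human HepaRG cells, plated 48 h then switched to serum-free induction medium, were exposed in duplicate for 48 h to 8 half-log concentrations topping at 100 uM in 0.5% DMSO. GCLC mRNA was quantified by qRT-PCR against ACTB, GAPDH and POLR2A.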

[7] = read-out: growth arrest and DNA damage 45 (GADD45G), GADD45G (gene 10912); assay: LTEA_HepaRG_GADD45G: Life Technologies and Expression Analysis (LTEA) Assay for growth arrest and DNA damage 45 (GADD45G) using HepaRG (AID 2283499)
Outline: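 Gain or loss of GADD45G mRNA, quantified by TaqMan qRT-PCR against three housekeeping genes, is fitted in both directions relative to 0.5% DMSO. Human HepaRG cultures receive test chemical for 48 h at up to 100 uM.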

[8] = read-out: Glutamate-cysteine ligase regulatory (GCLM), GCLM (gene 2730); assay: LTEA_HepaRG_GCLM: Life Technologies and Expression Analysis (LTEA) Assay for Glutamate-cysteine ligase regulatory (GCLM) using HepaRG (AID 2283500)
Outline: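 Cells were plated, cultured 48 h, switched to serum-free induction medium, then dosed in duplicate for 48 h at eight half-log concentrations up to 100 uM. RNA was then profiled by qRT-PCR; gain or loss versus DMSO was fitted.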

[9] = read-out: Glutathione S-transferase M3 (GSTM3), GSTM3 (gene 2947); assay: LTEA_HepaRG_GSTM3: Life Technologies and Expression Analysis (LTEA) Assay for Glutathione S-transferase M3 (GSTM3) using HepaRG (AID 2283501)
Outline: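 HepaRG, plated 48 h, then serum-free induction medium; test chemical 48 h, duplicate; 100 uM top, half-log x8, 0.5% DMSO. Read-out: GSTM3 mRNA (TaqMan qRT-PCR, Fluidigm array). Bidirectional fit vs DMSO.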

Measured: AC50

Sequence of Cytochrome P450 3A7 (Homo sapiens) (P24462 whole entry, looked up): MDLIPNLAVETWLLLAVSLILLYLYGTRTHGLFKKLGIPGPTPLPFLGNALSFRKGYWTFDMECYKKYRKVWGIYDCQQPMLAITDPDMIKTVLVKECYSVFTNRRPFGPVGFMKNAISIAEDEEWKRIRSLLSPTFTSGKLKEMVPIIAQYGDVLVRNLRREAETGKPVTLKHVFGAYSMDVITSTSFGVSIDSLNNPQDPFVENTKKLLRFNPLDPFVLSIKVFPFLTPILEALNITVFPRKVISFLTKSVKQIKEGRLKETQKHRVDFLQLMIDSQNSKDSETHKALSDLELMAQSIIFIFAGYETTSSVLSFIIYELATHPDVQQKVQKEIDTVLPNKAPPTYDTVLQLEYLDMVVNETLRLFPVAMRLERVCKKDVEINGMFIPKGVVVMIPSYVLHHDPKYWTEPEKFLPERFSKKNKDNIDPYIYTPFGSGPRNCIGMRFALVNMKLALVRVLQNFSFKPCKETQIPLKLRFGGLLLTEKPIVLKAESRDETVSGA

Cc1ccc(N)c(N)c1
active: [1] 35.9 µM | [2] 74.8 µM | [5] 28.9 µM
inactive: all other assays above

Cn1cc(-c2ccccc2)c(=O)c(-c2cccc(C(F)(F)F)c2)c1
active: [1] 1.52 µM | [7] 50 µM
inactive: all other assays above

CCN(CC)CCO
inactive: all assays above

c1ccc2c(c1)oc1ccccc12
inactive: all assays above

CC(C)(C)C(O)(CCc1ccc(Cl)cc1)Cn1cncn1 (stereo unspecified)
inactive: CYP3A5 (gene 1577) | [6] | [9]
active: [1] 2.43 µM | [2] 11.5 µM | [3] 57 µM | [4] 50 µM | [5] 76.4 µM | [7] 50 µM | [8] 50 µM

Clc1ccc(C(c2ccc(Cl)cc2)C(Cl)Cl)cc1
active: [1] 9.55 µM | CYP3A5 (gene 1577) 29.7 µM | [2] 54.7 µM | [3] 22.4 µM | [4] 22.5 µM
inactive: [5] | [6] | [7] | [8] | [9]

C=CCc1ccc2c(c1)OCO2
inactive: all assays above

O=C(Oc1ccc(Br)cc1)N1CCN2CCC1CC2
active: [2] 31.6 µM | [3] 40 µM
inactive: all other assays above

COc1cc(C=O)cc2c1[C@H](COC(N)=O)[C@]1(OC(C)=O)ON2C[C@H]2[C@@H]1N2C(C)=O
inactive: [1] | CYP3A5 (gene 1577) | [8] | [9]
active: [2] 0.701 µM | [3] 0.0669 µM | [4] 0.417 µM | [5] 1.06 µM | [6] 0.312 µM | [7] 21.8 µM

CCCCC(CC)COC(=O)c1ccc(C(=O)OCC(CC)CCCC)c(C(=O)OCC(CC)CCCC)c1 (stereo unspecified)
inactive: all assays above

CCCCCOC(=O)c1ccccc1C(=O)OCCCCC
active: [3] 79.7 µM
inactive: all other assays above

CC(C)N(Cc1ccccc1)C(=O)C(C)(C)C
active: [1] 11.5 µM | [2] 8.19 µM
inactive: all other assays above

O=C(N[C@H](c1ccccc1)[C@@H]1CN2CCC1CC2)c1c(Cl)ccc(C(F)(F)F)c1Cl
inactive: CYP3A5 (gene 1577) | [6] | [8] | [9]
active: [1] 76.2 µM | [2] 85.1 µM | [3] 14.6 µM | [4] 80.1 µM | [5] 73.7 µM | [7] 21.4 µM

O=Cc1ccco1
inactive: all assays above

ClCCOCCCl
inactive: all assays above

CCCCCCCCn1sccc1=O
active: [1] 89.1 µM | CYP3A5 (gene 1577) 83.1 µM | [3] 78.9 µM | [4] 82.2 µM
inactive: all other assays above

Cc1ccc(N)cc1
inactive: all assays above

Nc1ccc(Cc2ccc(N)cc2)cc1
active: [1] 21.4 µM
inactive: all other assays above

CS(=O)(=O)NC(=O)c1cc(Oc2ccc(C(F)(F)F)cc2Cl)ccc1[N+](=O)[O-]
active: [1] 4.43 µM
inactive: all other assays above

Oc1ccc2ccc3cccc4ccc1c2c34
active: [4] 50 µM
inactive: all other assays above

OCCCBr
inactive: all assays above

Nc1ccc(Oc2ccc(N)cc2)cc1
active: [2] 50 µM
inactive: all other assays above

CC(C)(C)OOC(=O)c1ccccc1
inactive: all assays above

c1ccc(NNc2ccccc2)cc1
inactive: all assays above

COC(=O)c1ccccc1N
inactive: all assays above

CNC(=O)Oc1cccc2c1OC(C)(C)C2
active: [1] 7.32 µM | [2] 3.45 µM | [4] 9.92 µM
inactive: all other assays above

CC(C)(C)OOC(C)(C)CCC(C)(C)OOC(C)(C)C
inactive: all assays above

CC(C)COC(=O)c1ccccc1C(=O)OCC(C)C
not listed: [3]
inactive: all other assays above

Cc1cccc(N)c1N
active: CYP3A5 (gene 1577) 11.1 µM | [2] 62.6 µM | [3] 50 µM | [4] 46 µM | [5] 50 µM | [7] 50 µM
inactive: [1] | [6] | [8] | [9]

Cc1ccc(N=C=O)cc1N=C=O
active: [2] 23 µM | [4] 31.7 µM | [5] 50 µM | [6] 30.3 µM | [7] 50 µM
inactive: [1] | CYP3A5 (gene 1577) | [8] | [9]

ClC1=C(Cl)C2(Cl)C3C(Cl)C=CC3C1(Cl)C2(Cl)Cl (stereo unspecified)
active: [2] 15.9 µM | [4] 13.8 µM | [8] 32.1 µM
not listed: [3]
inactive: all other assays above

Clc1ccccc1Cl
not listed: [3]
inactive: all other assays above

CCN(CC)N=O
not listed: [4]
inactive: all other assays above

OCCCl
inactive: all assays above

O=C1CCCO1
active: CYP3A5 (gene 1577) 9.92 µM | [5] 50 µM | [6] 9.92 µM
not listed: [3]
inactive: all other assays above

CN(C)c1ccc(C(=O)c2ccc(N(C)C)cc2)cc1
active: [2] 50 µM | [3] 50 µM
inactive: all other assays above

COC(=O)Nc1nc2ccccc2[nH]1
not listed: [3]
inactive: all other assays above

Clc1ccc(Cl)c(Cl)c1
active: [4] 50 µM | [5] 84 µM | [6] 9.92 µM
not listed: [3]
inactive: all other assays above

[Cl-].[Cl-].[Hg+2]
active: [7] 24.1 µM
not listed: [3]
inactive: all other assays above
